Experimental data taken from PubChem BioAssay (NCATS).
Inconclusive results are not listed. A call without a number means that no potency is given here. The source made the active and inactive calls. The call rests on the fitted dose curve; in most records, active means well fitted inhibition curve with a large enough effect; inconclusive means small, poorly fitted or top-dose-only effect; inactive means flat fitted curve, though single readings scatter.

The compounds below were run against Calcium and integrin-binding protein 1 (Homo sapiens) (UniProt Q99828) (assay: Primary qHTS for Identification of Calcium Integrin Binding Protein 1 (CIB1) Competitor (AID 1508620;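 further: GST tagged CIB1 binding a fluorescein labelled alphaIIb integrin peptide tracer; top concentration of the series differs between compounds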)). Conditions: CIB1-GST / FITC-alphaIIb peptide fluorescence polarization; series mostly up to 114 µM.
Chain of Calcium and integrin-binding protein 1 (Homo sapiens) (Q99828 whole entry, looked up): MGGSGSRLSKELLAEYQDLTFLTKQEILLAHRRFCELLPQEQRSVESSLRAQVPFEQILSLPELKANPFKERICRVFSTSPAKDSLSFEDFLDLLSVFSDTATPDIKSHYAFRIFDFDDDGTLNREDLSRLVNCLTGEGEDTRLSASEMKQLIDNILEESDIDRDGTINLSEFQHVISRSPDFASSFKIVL
Procedure, shortened: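 CIB1-GST (1 uM final) and compound incubated 15 min at room temperature before adding FITC-alphaIIb peptide tracer (100 nM final). Competition for binding read by fluorescence polarization (ex 480, em 540) after another 15 min at room temperature.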
With `O=C(NCc1ccc(F)cc1)C(=O)c1c[nH]c2ccccc12` the Potency was “inactive”.
`CC1CCC2(CO)C(C(=O)O)=CCCC2C1(C)CCc1ccoc1` (centres undefined) was tested, and the Potency was “inactive”.
For `O=C(Nc1c(-c2cccs2)nc2ccccn12)c1ccc(Cl)cc1`, the Potency was “inactive”.
In the case of `C[C@@H]1O[C@@H](O[C@H]2[C@H](O)[C@@H](O)[C@H](O[C@H]3[C@H](O[C@H]4CC[C@@]5(C)C(=CC[C@@H]6C5CC[C@]5(C)[C@@H]7[C@H](C[C@@H]65)O[C@]5(CC[C@@](C)(CO[C@@H]6O[C@H](CO)[C@@H](O)[C@H](O)[C@H]6O)O5)[C@H]7C)C4)O[C@H](CO)[C@@H](O)[C@@H]3O)O[C@@H]2CO)[C@H](O)[C@H](O)[C@H]1O` (some centres undefined), the Potency is reported as “inactive”.
For `CC(C)Oc1ccc(C(=O)NC(CNC(=O)CN(C)C)Cc2ccc(-c3cn4cccc(C(C)O)c4n3)cc2)cc1Cl` (centres undefined), the Potency was “inactive”.
In the case of `C=C(C)C1CC[C@]2(C(=O)O)CC[C@]3(C(=O)O)[C@H](CCC4[C@@]5(C)CC[C@H](O)C(C)(C)C5CC[C@]43C)C12` (some centres undefined), the Potency is reported as “inactive”.
`CC(=O)OC1C(=O)C2(C)C(O)CC3OCC3(OC(C)=O)C2C(OC(=O)c2ccccc2)C2(O)CC(OC(=O)C(O)C(NC(=O)c3ccccc3)c3ccccc3)C(C)=C1C2(C)C` (centres undefined) was tested, and the Potency was “inactive”.
For `CCOc1cc(C)c(Cl)cc1S(=O)(=O)n1cnc2ccccc21`, the Potency was “inactive”.
With `NC(=O)c1cccc2cn(-c3ccc(C4CCCNC4)cc3)nc12` (centres undefined) the Potency was “inactive”.
With `NC(=O)[C@H]1CCS[C@@H]2C[C@]3(CCCN3C(=O)Cc3ccc(NC(=O)COc4ccc(Cl)cc4Cl)cc3)C(=O)N12` the Potency was “inactive”.
For `Cc1ccc(C(=O)N(CCCN)C(c2oc3cc(Cl)ccc3c(=O)c2Cc2ccccc2)C(C)C)cc1` (centres undefined), the Potency was “inactive”.
With `CC1=CC(=O)CC(C)(C)[C@@]1(O)CC[C@@H](C)O[C@@H]1O[C@H](CO)[C@@H](O)[C@H](O)[C@H]1O` the Potency was “inactive”.
`COc1c(C)c(OCC(O)C(C)(C)O)cc2c1COC2=O` (centres undefined) was tested, and the Potency was “inactive”.
In the case of `COC(=O)C1=CO[C@@H](O)C2C(CO)=CCC12` (some centres undefined), the Potency is reported as “inactive”.
`CC(Oc1ccc2[nH]nc(/C=C/c3cnn(CCO)c3)c2c1)c1c(Cl)cncc1Cl` (centres undefined) was tested, and the Potency was “inactive”.
In the case of `COc1ccc(CC2NCCc3c2[nH]c2ccc(C)cc32)cc1OC` (centres undefined), the Potency is reported as “inactive”.
With `Cc1cc(C)c2c(N)c(C(=O)NCc3ccc(Cl)cc3)sc2n1` the Potency was “inactive”.
`O=[N+]([O-])c1cccc2[nH]c(CNc3nc(N4CCOCC4)nc4c3ncn4-c3ccsc3)nc12` was tested, and the Potency was “inactive”.
`CS(=O)(=O)NCC1CCC(Nc2nc3c(s2)CCSc2ccccc2-3)CC1` (centres undefined) was tested, and the Potency was “inactive”.
`COc1cc2ncnc(N3CCC(Oc4cnc5ccccc5n4)C3)c2cc1OC` (centres undefined) was tested, and the Potency was “inactive”.
In the case of `O=C(CCc1nnc2n(Cc3ccc(Cl)cc3)c(=O)c3ccccc3n12)NCCC1=CCCCC1`, the Potency is reported as “inactive”.
With `O=C(O)/C=C/c1cc2c(cc1O[C@@H]1O[C@H](CO)[C@@H](O)[C@H](O)[C@H]1O)OCO2` the Potency was “inactive”.
With `CCOC(=O)c1cc(C#N)c(N2CCC(C(=O)NS(=O)(=O)Cc3ccccc3)CC2)nc1C` the Potency was “inactive”.
For `Cc1cnc(NC(=O)Nc2cc(Br)c(C)cc2OCC2CNCCO2)cn1` (centres undefined), the Potency was “inactive”.
For `CC(=O)OC1C(O)CC2(C)C(CCC(C)C23Cc2c(O)cc(CO)c(C=O)c2O3)C1(C)C` (centres undefined), the Potency was “inactive”.
In the case of `CC(=O)O[C@@H]1C[C@@H](OC(C)=O)C(C)(C)/C=C/[C@H](C)[C@H](OC(C)=O)[C@@]2(O)C[C@H](C)[C@H](OC(=O)c3ccccc3)[C@@H]2/C=C/1C`, the Potency is reported as “inactive”.
For `C=C1[C@H](OC(C)=O)[C@H]2[C@@H](OC(C)=O)[C@](C)(OC(C)=O)C[C@]2(OC(C)=O)C(=O)[C@H](C)/C=C/C(C)(C)C(=O)[C@H](OC(=O)C(C)CC)[C@H]1OC(C)=O` (some centres undefined), the Potency was “inactive”.
For `COc1ccc(/C=C/C(=O)O[C@H]2[C@H](O[C@H]3[C@@H]4C=CO[C@@H](O[C@@H]5O[C@H](CO)[C@@H](O)[C@H](O)[C@H]5O)[C@@H]4[C@@]4(CO)O[C@@H]34)O[C@@H](C)[C@H](O)[C@H]2OC(C)=O)cc1`, the Potency was “inactive”.
In the case of `CC1(C)CCC[C@]2(C)[C@H]3CC(=O)O[C@]3(C)CC[C@@H]12`, the Potency is reported as “inactive”.
With `CC1CC2OC3(OC2C(C)(C)O)C1C1(C)CCC24CC25CCC(O[C@@H]2OC[C@@H](O)[C@H](O)[C@H]2O)C(C)(C)C5CC=C4C1(C)C3O` (some centres undefined) the Potency was “inactive”.
In the case of `O=C(NCc1ccc(S(=O)(=O)c2cc(F)cc(F)c2)cc1)c1ccc2nccn2c1`, the Potency is reported as “inactive”.
`C/C(=C\CCC(C)CCO)C(=O)O[C@@H]1[C@@H](O)[C@H](OC2OC=C(C(=O)O)C3CCC(C)(O)C23)O[C@H](CO)[C@H]1O` (some centres undefined) was tested, and the Potency was “inactive”.
`CN(C)C1CCN(C(=O)c2ccc(NC(=O)Nc3ccc(-c4nc(N5CCOCC5)nc(N5CCOCC5)n4)cc3)cc2)CC1` was tested, and the Potency was “inactive”.
With `COc1cc2nc(N3CCC(N4CCCCC4)CC3)nc(NC3CCCCCC3)c2cc1OC` the Potency was “inactive”.
In the case of `COc1cc(NC(=O)Nc2cccc(CNC(=O)O[C@H]3CCOC3)c2)ccc1-c1cnco1`, the Potency is reported as “inactive”.
In the case of `C=C1C(=O)O[C@H]2C1[C@H](OC(=O)/C(=C/CO)COC(=O)/C(C)=C/CO)CC(=C)[C@@H]1CC(=O)[C@@H](C)[C@@H]12` (some centres undefined), the Potency is reported as “inactive”.
In the case of `Cc1cc(O)cc(O[C@@H]2O[C@H](CO)[C@@H](O)[C@H](O)[C@H]2O)c1`, the Potency is reported as “inactive”.
With `COc1ccc(CNC(=O)c2cc(-c3cncc(C)c3)ncc2-c2nccs2)nc1OC` the Potency was “inactive”.
With `O=C(O)c1cc(I)ccc1NC(=O)[C@H](Cc1ccccc1)NCc1ccccc1` the Potency was “inactive”.
